Consider 8 molecules from PubChem BioAssay (NCI).

Common to all, as to experiment: NCI-60 one-dose screen, 48 h (100 = growth as untreated, 0 = no growth, -100 = all killed)
Holding throughout (conditions): 10 µM unless noted

Test [1] relates to DU-145 prostate.
The subject of test [2] is K-562 leukemia.
Test [3] relates to MALME-3M melanoma.
Test [4] deals with MDA-MB-231 breast.
In test [5] the test system is RXF 393 renal.
The test system of test [6] is SF-268 CNS.
Test [7] concerns SF-295 CNS.
For test [8], the system named is SF-539 CNS.
In test [9] the test system is UACC-257 melanoma.
In test [10] the test system is M14 melanoma.
The subject of test [11] is HCT-15 colon.
Test [12] relates to HT29 colon.
In test [13] the test system is SNB-75 CNS.
Test [14] deals with SNB-19 CNS.
The subject of test [15] is U251 CNS.
Test [16] concerns PC-3 prostate.
Test [17] relates to SK-MEL-5 melanoma.
Test [18] relates to UACC-62 melanoma.
The subject of test [19] is LOX IMVI melanoma.
Test [20] deals with SK-MEL-28 melanoma.

The panel holds about 83,000 compounds, 20% with a hit somewhere; the sample as a whole holds those more often.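 The endpoint reported here, percent growth, reads 100 for growth as untreated, 0 for no net growth and -100 for all cells dead.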 Unmarked numbers belong to inactive results. Activity calls are given as the source filed them. Rule for the calls: active = growth percent below 10; inactive = the rest.

As for `Fc1cccc(CNc2c3ccccc3nc3ccccc23)c1F`, the growth in test [1] is 76.7%; in test [2], 43.4%; in test [3], 94.1%; in [4], 58.2%; in test [5] it was 59.5%; in test [6], 83.4%. For the same molecule, the growth was 53.7% in test [7]; 55.5% in test [8]; 92.9% in test [9]; 70.6% in test [10]; 39.5% in [11]; 29.1% in test [12]. The growth in [13] is 78.8%; in [14] it was 58.5%; in test [15], 65.6%; in test [16], 57.1%; in [17], 83%; in test [18], 75.7%. For the same molecule, the results for the growth in [19] and in [20] were 39.2% and 96.9%, respectively.
`N#CC1=C(c2ccc(Cl)cc2)Nc2c(c(-c3ccc(Cl)cc3)nn2-c2ccccc2)C12C(=O)Nc1ccc(Cl)cc12` (stereo not given): the growth is 76.6% in test [1]; 24.3% in test [2]; 77% in test [3]; 50.1% in test [4]; 21.3% in test [5]; 38.2% in test [6]. Also, the growth is 23.2% in [7]; 74.2% in test [8]; 63.4% in [9]; 41.9% in test [10]; 18.4% in test [11]; 32.4% in [12]. The growth in test [13] was 19%; in test [14], 24.4%; in [15], 25.3%; in test [16] it was 21.5%; in [17], 78.7%; in test [18] it was 54.6%. Besides, the growth was 41.5% in test [19] and 79.6% in [20].
For the molecule `C#CCn1cnc2c(Nc3cccc(NC(=O)C=C)c3)ncnc21`, the growth in test [1] is 86.4%; in [2], 72.7%; in test [3] it was 78.9%; in test [4] it was 80%; in test [5], 85.2%; in test [6] it was 63.4%. In addition, the growth in test [7] is 80.5%; in test [8], 66.8%; in [9] it was 75.6%; in [10], 76.6%; in test [11], 73.3%; in test [12], 90.6%. Moreover, the growth was 66% in [13]; 89.9% in test [14]; 88.2% in [15]; 71.5% in [16]; 88.7% in test [17]; 82.6% in [18]. Besides, the growth in test [19] is 100%; in [20], 87.6%.
With `Clc1ccc(Nc2nnc(COc3ccccc3)c3ccccc23)cc1`, the growth in test [1] was 10.4%; in [2], 2.77% (active); in test [3], -13.5% (active); in test [4], 11.4%; in test [5], -5.93% (active); in test [6] it was 13.2%. Further, the growth in [7] is -1.11% (active); in [8], 8.42% (active); in test [9], -24.9% (active); in test [10], -9.99% (active); in test [11], 4.45% (active); in [12], 1.32% (active). Also, the growth in test [13] is 13.1%; in test [14] it was 22%; in test [15], -12.7% (active); in test [16], -0.2% (active); in test [17], -96.1% (active); in [18], -27.7% (active). For the same molecule, the values for the growth in test [19] and in test [20] were -62% (active) and 4.73% (active), respectively.
Regarding `O=C(COc1ccc(-c2nc3ccccc3[nH]2)cc1)N=Nc1c(O)[nH]c2ccc(Cl)cc12`, the growth in test [1] was 91.9%; in [2], 2.09% (active); in test [3], 93.3%; in test [4], 84.6%; in test [5], 88.2%; in [6], 99.3%. The growth is 91.2% in [7]; 93.3% in test [8]; 104% in test [9]; 87% in test [10]; 93% in [11]; 41.2% in [12]. Moreover, the growth in [13] is 103%; in test [14], 56.5%; in [15], -45.1% (active); in test [16], 25.9%; in test [17] it was 94.9%; in [18], 100%. Also, the growth is 60.7% in [19] and 108% in test [20].
In the case of `O=C(O)c1[nH]c(=O)[nH]c(=O)c1[N+](=O)[O-]`, the growth in test [1] is 134%; in [2] it was 89.7%; in test [3], 124%; in [4], 110%; in [5], 113%; in test [6], 117%. Besides, the growth in [7] was 104%; in test [8] it was 103%; in test [9] it was 97.7%; in test [10] it was 110%; in test [11], 98.8%; in test [12], 129%. Moreover, the growth in [13] was 93.4%; in test [14], 110%; in test [15], 104%; in test [16], 96.7%; in test [17], 110%; in test [18], 106%. Also, the growth in [19] is 105%; in [20] it was 121%.
On to `COC(C(=O)[C@@H](O)[C@@H](C)O)[C@@H]1Cc2cc3cc(O[C@H]4C[C@@H](O[C@H]5C[C@@H](O)[C@H](O)C(C)O5)[C@H](O)C(C)O4)cc(O)c3c(O)c2C(=O)[C@H]1O[C@H]1C[C@@H](O[C@H]2C[C@@H](O[C@H]3C[C@@H](OC)[C@H](O)C(C)O3)[C@@H](O)C(C)O2)[C@H](O)C(C)O1` (stereo not given in full), for which the growth in [1] was 53.5%; in test [2] it was 38.6%; in [3], 25.8%; in test [4], 43.2%; in test [5], 27.6%; in test [6], 49.9%. Further, the growth in test [7] was 30.7%; in test [8], 38.1%; in test [9], 19.9%; in [10], 57.2%; in test [11], 102%; in test [12], 34.9%. Moreover, the growth in [13] was 35.7%; in test [14], 40.1%; in test [15], 26.5%; in [16], 42.5%; in test [17], 14.6%; in [18] it was 0.169% (active). Further, the growth in test [19] is 17.8%; in test [20], 30.7%.
In the case of `COC(=O)[C@]1(C)CCC[C@]2(C)[C@H]3C[C@H]4C(C(C)C)=C[C@]3(CC[C@H]21)[C@H]1[C@@H]4[C@@H](OCCC#N)CC[C@@H]1OCCC#N`, the growth in [1] is 57%; in [2], 26.8%; in test [3], 61.9%; in test [4], 47.3%; in [5] it was -10.5% (active); in test [6] it was 47.9%. The growth was 30% in test [7]; 59.7% in test [8]; 37.8% in test [9]; 40.7% in test [10]; 29.9% in test [11]; 6.91% (active) in test [12]. Besides, the growth in [13] was 75.6%; in test [14], 52.3%; in test [15], 33.3%; in [16], 2.36% (active); in test [17] it was 26.2%; in test [18], 39.5%. In addition, the growth in test [19] is 59.7%; in [20], 61.9%.
